Measured values: PubChem BioAssay AID651860 (Broad Institute, 2012)
Results with a measured potency or affinity are listed apart. Unmarked numbers belong to inactive results. Activity calls are given as the source filed them.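 How the source made its calls: active means compounds lowering HepG2 cell ATP luminescence with a fitted half-maximal concentration at most twice the top tested dose; inconclusive means flat fit with 30 to 70 percent signal loss, or poor fit; inactive means the rest.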

Test: liver cell line viability loss – HepG2, luminescence plate reader, powder samples, set 2, cytotoxicity control, dose response (AID 651860)
Conditions: CellTiter-Glo ATP luminescence, 48 h; series mostly up to 26 µM; activity change, negative = cytotoxic: at the top concentration
With `O=C(O)C1CCCCC1C(=O)N1CCc2ccccc2C1CN1Cc2ccccc2C1=O` (centres undefined) the “activity change, negative = cytotoxic” value was -6.56%.
With `CCOC(=O)C(C(=O)OCC)c1cc(CNS(=O)(=O)c2ccc(C)cc2C)c2ccccc2n1` the “activity change, negative = cytotoxic” value was -9.04%.
For `COC(=O)C(C(=O)OC)c1cc(NS(=O)(=O)c2c(C)cc(C)cc2C)c2ccccc2c1O`, the “activity change, negative = cytotoxic” value was -3.99%.
For `O=C(NCCc1ccccc1)c1ccccc1C(=O)NC[C@@H]1c2ccccc2CCN1C(=O)C1CCCCC1C(=O)O` (some centres undefined), the “activity change, negative = cytotoxic” value was 3.84%.
For `O=C(NCCCN1CCOCC1)c1ccccc1C(=O)NC[C@@H]1c2ccccc2CCN1C(=O)C1CCCCC1C(=O)O` (some centres undefined), the “activity change, negative = cytotoxic” value was -16.8%.
With `O=C(NC[C@@H]1c2ccccc2CCN1C(=O)[C@@H]1CCCC[C@@H]1C(=O)O)c1ccc(CCl)cc1` the “activity change, negative = cytotoxic” value was -0.926%.
In the case of `O=C(O)[C@H]1CCCC[C@H]1C(=O)N1CCc2ccccc2C1CCN1C(=O)c2ccccc2C1=O` (some centres undefined), the “activity change, negative = cytotoxic” value was 3.26%.
For `O=C(O)Cc1ccccc1C(=O)N1CCc2ccccc2[C@H]1CN1C(=O)c2ccccc2C1=O`, the “activity change, negative = cytotoxic” value was -3.12%.
With `O=C(O)CCCC(=O)N1CCc2ccccc2C1CN1C(=O)c2ccccc2C1=O` (centres undefined) the “activity change, negative = cytotoxic” value was -4.83%.
In the case of `COc1ccccc1CCNC(=O)[C@@H]1c2ccccc2CCN1C(=O)C1CCCCC1C(=O)O` (some centres undefined), the outcome was “inactive”.
For `CCOC(=O)Cc1nc(NS(=O)(=O)c2c(C)cc(C)cc2C)c2ccccc2n1`, the “activity change, negative = cytotoxic” value was 2.6%.
With `O=C(NC[C@@H]1c2ccccc2CCN1C(=O)[C@@H]1CCCC[C@@H]1C(=O)O)OCC1c2ccccc2-c2ccccc21` the “activity change, negative = cytotoxic” value was 19.7%.
In the case of `O=C(Cc1ccccc1)NC[C@@H]1c2ccccc2CCN1C(=O)[C@@H]1CCCC[C@@H]1C(=O)O`, the “activity change, negative = cytotoxic” value was 0.039%.
For `O=C1c2ccccc2C(=O)N1C[C@@H]1c2ccccc2CCN1C(=O)OCc1ccccc1`, the “activity change, negative = cytotoxic” value was 1.85%.
With `O=C(O)[C@H]1CCCC[C@H]1C(=O)N1CCc2ccccc2C1` (racemic) the “activity change, negative = cytotoxic” value was -1.55%.
In the case of `CC(C)OC(=O)C(C(=O)C(F)(F)F)c1cc(NS(=O)(=O)c2ccccc2)c2ccccc2c1O` (centres undefined), the “activity change, negative = cytotoxic” value was -11.9%.
For `Cc1ccc(S(=O)(=O)NC(=O)[C@@H]2c3ccccc3CCN2C(=O)[C@@H]2CCCC[C@@H]2C(=O)O)cc1`, the outcome was “inactive”.
With `CC(C)CNc1nc(NS(=O)(=O)c2ccccc2)c2ccccc2n1` the “activity change, negative = cytotoxic” value was -10.5%.
For `COC(=O)C1CCCCC1C(=O)N1CCc2ccccc2C1CN1C(=O)c2ccccc2C1=O` (centres undefined), the “activity change, negative = cytotoxic” value was -1.95%.
With `C[C@H](NC(=O)C1CCCC[C@H]1C(=O)O)c1ccccc1` (mixture of isomers) the “activity change, negative = cytotoxic” value was -5.04%.
For `O=C(O)C1CCCCC1C(=O)N1CCc2ccccc2C1c1ccccc1` (centres undefined), the “activity change, negative = cytotoxic” value was -2.51%.
In the case of `Cc1cc(C)c(S(=O)(=O)Nc2nc(N(C)C)nc3ccccc23)c(C)c1`, the “activity change, negative = cytotoxic” value was -10.1%.
For `Cc1cc(C)c(S(=O)(=O)Nc2nc(NCCO)nc3ccccc23)c(C)c1`, the “activity change, negative = cytotoxic” value was -0.961%.
In the case of `NC(=O)c1ccccc1C(=O)NC[C@@H]1c2ccccc2CCN1C(=O)[C@@H]1CCCC[C@@H]1C(=O)O`, the “activity change, negative = cytotoxic” value was -1.73%.
For `O=C(O)[C@H]1CCCC[C@H]1C(=O)N1CCc2ccccc2[C@H]1CNS(=O)(=O)c1ccc([N+](=O)[O-])cc1`, the “activity change, negative = cytotoxic” value was -11.1%.
In the case of `C[C@@H](NC(=O)C1CCCC[C@H]1C(=O)O)c1ccccc1` (mixture of isomers), the “activity change, negative = cytotoxic” value was 0.345%.
For `Cc1ccc(S(=O)(=O)NNc2nc(NCC(N)=O)nc3ccccc23)cc1`, the “activity change, negative = cytotoxic” value was -9.05% [at 12 µM].
With `CC(=O)Nc1cc(NS(=O)(=O)c2c(C)cc(C)cc2C)c2ccccc2c1O` the “activity change, negative = cytotoxic” value was 7.31%.
For `O=C(O)[C@H]1CCCC[C@H]1C(=O)N1CCC2=C(CCCC2)C1CN1C(=O)c2ccccc2C1=O` (some centres undefined), the outcome was “inactive”.
For `O=C(O)C1CCCCC1C(=O)N1CCc2ccccc2[C@H]1C(=O)NCCc1ccccc1` (some centres undefined), the “activity change, negative = cytotoxic” value was -10.2%.
For `O=C(NC[C@@H]1c2ccccc2CCN1C(=O)[C@@H]1CCCC[C@@H]1C(=O)O)c1ccccc1CO`, the “activity change, negative = cytotoxic” value was -0.395%.
With `Cc1ccc(S(=O)(=O)Nc2cc(C(C(=O)OC(C)C)C(=O)C(F)(F)F)c(O)c3ccccc23)c(C)c1` (centres undefined) the “activity change, negative = cytotoxic” value was -11.9%.
For `O=C(O)c1ccccc1C(=O)N1CCc2ccccc2C1CN1C(=O)c2ccccc2C1=O` (centres undefined), the “activity change, negative = cytotoxic” value was 3.68%.
With `CCOC(=O)C(C(=O)OCC)c1nc(NS(=O)(=O)c2c(C)cc(C)cc2C)c2ccccc2n1` the “activity change, negative = cytotoxic” value was 2.58%.
